# From paper PMC4336329 (PLoS ONE, 2015)
# The whole screen tested about 310,000 compounds, of which about 14,000 (4.5%) showed an effect of 50% or more. Effects have a minus sign here. The list comes from a sample in which strong results are over-represented; it also holds similar structures and randomly drawn compounds.
# Target: human ether-à-go-go-related gene (hERG) potassium channel (human, UniProt Q12809)
# Experiment: primary screen, population patch clamp on CHO cells stably expressing hERG; higher = less effect of the substance
# 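Further: peak tail current of the secondary pulse compared with the same well before compound.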
# Chain of human ether-à-go-go-related gene (hERG) potassium channel (Q12809 whole entry, looked up): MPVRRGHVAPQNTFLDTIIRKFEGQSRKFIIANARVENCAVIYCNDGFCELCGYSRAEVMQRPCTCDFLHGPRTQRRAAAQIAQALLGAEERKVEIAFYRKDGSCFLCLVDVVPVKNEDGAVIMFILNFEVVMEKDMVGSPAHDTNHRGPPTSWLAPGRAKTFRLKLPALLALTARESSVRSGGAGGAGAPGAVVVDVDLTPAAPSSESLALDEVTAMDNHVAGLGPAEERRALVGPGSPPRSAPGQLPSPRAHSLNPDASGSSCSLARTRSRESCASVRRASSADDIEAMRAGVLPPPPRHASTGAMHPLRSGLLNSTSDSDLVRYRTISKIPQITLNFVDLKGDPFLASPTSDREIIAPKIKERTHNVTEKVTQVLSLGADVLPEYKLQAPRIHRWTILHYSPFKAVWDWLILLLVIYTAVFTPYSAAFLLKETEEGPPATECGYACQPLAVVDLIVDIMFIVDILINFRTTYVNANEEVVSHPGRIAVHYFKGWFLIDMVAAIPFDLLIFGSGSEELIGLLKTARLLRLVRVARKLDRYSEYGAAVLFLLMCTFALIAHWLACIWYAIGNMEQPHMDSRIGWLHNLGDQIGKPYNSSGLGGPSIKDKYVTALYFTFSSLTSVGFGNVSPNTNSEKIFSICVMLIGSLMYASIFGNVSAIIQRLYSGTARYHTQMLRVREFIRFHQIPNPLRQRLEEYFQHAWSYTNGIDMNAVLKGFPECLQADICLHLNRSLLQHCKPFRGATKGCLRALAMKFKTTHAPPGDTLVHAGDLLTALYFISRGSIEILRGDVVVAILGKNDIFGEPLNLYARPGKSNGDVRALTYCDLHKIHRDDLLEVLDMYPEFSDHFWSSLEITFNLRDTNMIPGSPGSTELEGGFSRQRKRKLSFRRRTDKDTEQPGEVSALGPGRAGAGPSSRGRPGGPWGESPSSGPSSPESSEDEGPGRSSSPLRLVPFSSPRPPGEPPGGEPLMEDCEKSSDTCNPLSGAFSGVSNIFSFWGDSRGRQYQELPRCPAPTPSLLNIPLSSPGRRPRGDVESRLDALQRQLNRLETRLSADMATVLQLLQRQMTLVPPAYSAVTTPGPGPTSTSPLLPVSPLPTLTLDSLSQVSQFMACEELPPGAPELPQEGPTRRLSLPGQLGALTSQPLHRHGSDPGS
row,SMILES,"hERG current change (%, negative = inhibition) at 10uM [%]"
1,COc1ccc(CCNC(=O)C2CCCN(Cc3nc(-c4ccccc4C)oc3C)C2)cc1OC (stereo not shown),-57.7
2,O=C(Nc1ccc(F)cc1F)C1CCCN(c2ncnc3c2nc2n3CCCCC2)C1 (stereo not shown),-62
3,COc1ccc(CCNc2cc(N3CCN(C(=O)c4ccc(C)cc4)CC3)ccc2[N+](=O)[O-])cc1OC,8.2
4,Cc1ccc(C)c(CSC2=NCCN2C(=O)Cc2ccc([N+](=O)[O-])cc2)c1,-4.06
5,O=C(NCc1ccccc1)c1ccc(Cl)c(NC2=NC3CS(=O)(=O)CC3S2)c1 (stereo not shown),-0.123
6,CCOC(=O)C1CCCN(Cc2nc(N)nc(Nc3ccccc3OC)n2)C1 (stereo not shown),-70.8
7,O=C1C=CC(=O)N1c1ccc(I)cc1Cl,18.9
8,CC(C(=O)Nc1cccc([N+](=O)[O-])c1)n1nnc2ccccc21 (stereo not shown),-33.5
9,CCCSc1nc2c(c(=O)[nH]c(=O)n2C)n1C,2.58
10,CN1CC(C(=O)c2ccccc2)C(c2ccccc2)C1 (stereo not shown),-5.47
11,CCN1CCN(CCC(=O)Nc2cccc(C)c2)CC1.Cl,0.741
12,O=C(CCl)NN1C(=O)NC(c2ccccc2)(c2ccccc2)C1=O,11.2
13,COc1ccc(C(C)N2CC34C=CC(O3)C(C(=O)O)C4C2=O)cc1 (stereo not shown),8.42
14,O=C(O)c1ccccc1-c1ccccc1C(=O)NCc1ccccc1Cl,-37.6
15,O=C(Nc1cccc(C(F)(F)F)c1)c1cccnc1N1CCN(CCO)CC1,-63.8
16,COc1ccccc1C(=O)N(CCC1CCCN1C)c1nc2ccccc2s1 (stereo not shown),-50.9
17,O=C(Cc1ccccc1)N/N=C/c1ccc(OCC(=O)Nc2ccccc2)cc1,-14.2
18,COCCN(C(=O)CCC(=O)Nc1ccccn1)C(C(=O)NC(C)C)c1ccc(Cl)cc1 (stereo not shown),-5.58
19,O=C(c1ccncc1)N1CCN(S(=O)(=O)c2ccccc2Br)CC1,4.86
20,N#CCCN1CCN(C(=S)c2ccc(-c3ccc(Cl)cc3)o2)CC1,-55.8
21,COc1ccc(CNCC(O)(c2ccccc2)c2ccc(F)cc2)cc1OC (stereo not shown),-61.2
22,CN(c1ccccc1)S(=O)(=O)c1cccc(C(=O)NCc2ccccc2)c1,-18.3
23,CCCCNC(=O)C1(O)c2cc(Br)ccc2NC(=O)N1c1cccc(OC)c1 (stereo not shown),7.42
24,Cc1ccc(N(CC(=O)NCCSc2nc3ccccc3s2)S(=O)(=O)c2ccccc2)c(C)c1,-42.1
25,CCOC(=O)C1=C(C)NC(=O)CC1c1ccccc1 (stereo not shown),-0.777
26,COc1ccc(CN(C(=O)c2nsc(Cl)c2Cl)C(C(=O)NC2CCCC2)c2ccc(C)cc2)cc1 (stereo not shown),-12.4
27,COCCCNCC(O)COc1cccc2[nH]c(C)cc12 (stereo not shown),10
28,Cc1cccc(NC(=O)C2NC(=O)CC2c2ccccc2)c1C (stereo not shown),1.2

row,SMILES,"hERG current change (%, negative = inhibition) at 10uM [%]"
1,Cc1ccc(S(=O)(=O)NCC(c2ccccc2)N2CCN(CCC#N)CC2)cc1 (stereo not shown),-21.5
2,CCC(c1nnnn1CCOC)N1CCN(Cc2ccccc2OC)CC1.Cl (stereo not shown),-6.05
3,COc1cc2c(cc1OC)CN(C(=O)/C=C/c1ccc(F)cc1)CC2,-22.2
4,CCc1nc2ccc(C(=O)N3CCN(c4ccccc4)CC3)cc2nc1CC,-5.04
5,O=C(Nc1ccc(S(=O)(=O)Nc2ncccn2)cc1)c1cncc(Br)c1,10.6
6,CN1CCN(C(=O)C2=C[C@H](c3coc4ccccc4c3=O)C[C@H](OCc3ccc(CO)cc3)O2)CC1,-41.1
7,CC(=O)c1c(O)cc(C)n(Nc2nc(C)cc(C)n2)c1=O,1.83
8,OCC1(Cc2ccccc2)CCN(Cc2ccccn2)CC1,-9.51
9,NS(=O)(=O)c1ccc(NCc2cc(Cl)ccc2OCc2ccc(F)cc2)cc1,3.36
10,CC1CCN(C(=O)CC(NC(=O)c2ccccc2Cl)c2ccccc2)CC1 (stereo not shown),-15.7
11,CC(OC(=O)/C=C/c1ccco1)C(=O)Nc1cccc([N+](=O)[O-])c1 (stereo not shown),6.57
12,C/C(=N/NC(=O)CC(=O)N/N=C(\C)c1ccc([N+](=O)[O-])cc1)c1ccc([N+](=O)[O-])cc1,-28.8
13,S=C(NCc1ccccc1)NCc1cccc(CNC(=S)NCc2ccccc2)c1,21.7
14,Nc1cc(=O)nc(SCC(=O)Nc2cccc3ccccc23)n1CCc1ccccc1,-7.07
15,O=C1CC(NS(=O)(=O)c2ccc([N+](=O)[O-])cc2)CN1c1ccc(Cl)cc1 (stereo not shown),-66.6
16,COC(=O)C1=C(C)N(Cc2cccnc2)C(=O)/C1=C\c1sccc1C,-79.2
17,O=C(CCc1cn2ccccc2n1)NC1CCCc2c1cnn2-c1ccccc1F (stereo not shown),0.178
18,Cc1nn(C)cc1CN(C)C(=O)c1ccc(OC2CCN(Cc3ccccn3)CC2)cc1,8.65
19,COc1ccc(S(=O)(=O)Cc2ccc(C(=O)NC3CCC(C)CC3)o2)cc1 (stereo not shown),-15.8
20,COc1ccccc1NC(=O)CSc1nnc(-c2ccco2)n1Cc1ccco1,-65.4
21,O=C(COC(=O)c1ccc(F)cc1F)NCCC1=CCCCC1,10.6
22,COc1ccc(C2C(C(=O)c3cccs3)=C(O)C(=O)N2Cc2cccnc2)cc1OC (stereo not shown),5.03
23,COc1ccccc1NC(=O)CSc1nnc(Cn2c(=O)sc3ccccc32)n1C,-44
24,COc1cccc(-c2onc3ccc(C(=O)/C=C/N(C)C)cc23)c1,-31.4
25,CC(C)C[C@@H](C(=O)NC1CC1)N1C(=O)N2CCc3c([nH]c4ccccc34)[C@@]2(C)C1=O,-15
26,COCC1CCCN(Cc2nc(-c3ccc4c(c3)OCO4)no2)C1 (stereo not shown),-5.71
27,CC1(C)Cc2c(sc(NC(=O)C(C)(C)C)c2C#N)C(C)(C)N1,3.16
